Assay results: PubChem BioAssay (NCATS)
Several values for one entry are separate records, joined by “and”; a condition that tells them apart may be missing. Equal entries are not always repeated. Records with an inconclusive call do not appear. A call without a number means that no potency is given here. Unmarked numbers belong to inactive results. Activity calls are given as the source filed them. Calls come from the whole dose curve; as a rule, active = well fitted cell-killing curve with a large enough effect; inconclusive = small, poorly fitted or top-dose-only effect, or effect the other way; inactive = no such curve, though single readings can be large or run the other way.

Tests used:
[1] = Viability qHTS for spleen associated tyrosine kinase inhibitor (SYKi) naive MV4-11 cells (AID 1963823); note: nearly all actives have a fitted effect of over 40% in size
Outline: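 Read-out: CellTiter-Glo luminescence. Exposure: 72 hr, 37 C, 5% CO2, 95% humidity. Cells: MV4-11 without SYK inhibitor history, 500/well, qHTS format.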

[2] = Viability qHTS for spleen associated tyrosine kinase inhibitor (SYKi) drug resistant MV4-11 cells (AID 1963824); note: nearly all actives have a fitted effect of over 35% in size
Outline: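 SYK inhibitor-resistant MV4-11 AML cells, 500 per well, added to predispensed compounds and incubated 72 hr at 37 C, 5% CO2. Viability measured by CellTiter-Glo luminescence after 10 min at room temperature.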
Potency is the fitted concentration of half-maximal effect.

Structure (SMILES) | Potency [1] | Potency [2] | viability (% of control) [1] | viability, % of control [2]
COc1ccc(CNC(=O)c2cc(-c3cncc(C)c3)ncc2-c2nccs2)nc1OC | inactive | inactive |  | 
COc1ccc2c(c1)[C@@H]1C[C@]1(C(=O)N1[C@@H]3CC[C@H]1CN(C)C3)Cn1c-2c(C2CCCCC2)c2ccc(C(=O)NS(=O)(=O)N(C)C)cc21 | 11.6 µM (active) | 7.31 µM (active) |  | 
C=C1CCC2(OC1)OC1CC3C4CC=C5CC(O)CC(O[C@@H]6OC[C@@H](O)[C@H](O)[C@H]6O)C5(C)C4CCC3(C)C1(O)C2C (stereo not given in full) | inactive | inactive |  | 
COC(=O)CCc1cc2ccoc2c(OC)c1O[C@@H]1O[C@H](CO)[C@@H](O)[C@H](O)[C@H]1O | inactive | inactive |  | 
CC1(C)CC[C@]2(C(=O)OC3OC(CO)C(O)C(O)C3O)CC[C@]3(C)C(=CCC4[C@@]5(C)C[C@@H](O)[C@H](OC6OC(C(=O)O)C(O)C(O)C6O)C(C)(C)C5CC[C@]43C)[C@@H]2C1 (stereo not given in full) |  |  | 76.2% [at 9.25 µM] | 95.5% [at 9.25 µM]
CC1=C(C)C(=O)OC(C(C)(O)C2CCC3C4CC=C5CC(OC6OC(COC7OC(CO)C(O)C(O)C7O)C(O)C(O)C6O)CC(O)C5(C)C4CCC32C)C1 (stereo not given) | inactive | inactive |  | 
O=C(C[C@@H]1C(C(=O)O)=CO[C@@H](O[C@@H]2O[C@H](CO)[C@@H](O)[C@H](O)[C@H]2O)/C1=C\CO)OCCc1ccc(O)c(O)c1 | inactive | inactive |  | 
CC12CCC(OC3OC(CO)C(O)C(OC4OC(CO)C(O)C(O)C4O)C3O)CC1CCC1C2CCC2(C)/C(=C3/COC(=O)C3)CCC12O (stereo not given) | inactive | inactive |  | 
COC(=O)C12C(=O)C(C)=C(O)C1(C)C(C)=CC1C3(CO)CCC(O)C(C)(C)C3CCC12C (stereo not given) | inactive | inactive |  | 
CN(C)C(=O)NC1(c2ccccc2)CCN(CCC[C@]2(c3ccc(Cl)c(Cl)c3)CCCN(C(=O)c3ccccc3)C2)CC1 | 2.59 µM (active) | 4.11 µM (active) |  | 
NCC(=O)O | inactive | inactive |  | 
C[C@@H](OC(=O)/C=C/c1ccc(O)cc1)C1=C[C@]2(C=C[C@@H]3C(C(=O)O)=CO[C@@H](O[C@@H]4O[C@H](CO[C@@H]5O[C@H](CO)[C@@H](O)[C@H](O)[C@H]5O)[C@@H](O)[C@H](O)[C@H]4O)[C@@H]32)OC1=O | inactive | inactive |  | 
O=C(CCCCc1ccc2ccccc2c1)C(F)(F)F | inactive | inactive |  | 
CN1C(=O)c2ccccc2NC(=O)[C@]12O[C@@H]2c1cccc(O)c1 | inactive | inactive |  | 
CC(CC(C)O[C@@H]1O[C@H](CO)[C@@H](O)[C@H](O)[C@H]1O)OC(=O)/C=C/c1ccc(O)cc1 (stereo not given in full) | inactive | inactive |  | 
COc1cc(NC(=O)c2cc(C3CC3)on2)c(OC)cc1Cl | inactive | inactive |  | 
O=c1[nH]cnc2c([C@@H]3N[C@H](CO)[C@@H](O)[C@H]3O)c[nH]c12 | inactive | inactive |  | 
N#C/C(=C1/Nc2ccccc2S1)c1ccnc(OCc2ccc(CN3CCOCC3)cc2)n1 | 10.5 µM (active) | 8.33 µM (active) |  | 
CC12CCC(C(OC3OC(COC4OCC(O)(CO)C4O)C(O)C(O)C3O)C1)C(C)(C)O2 (stereo not given) | inactive | inactive |  | 
Cc1ccc(NC(=O)c2ccc(CN3CC[C@H](N(C)C)C3)c(C(F)(F)F)c2)cc1Nc1nccc(-c2cncnc2)n1 | 6.32 µM (active) | 7.23 µM (active) |  | 
CCOc1cc(CC(=O)NC(CC(C)C)c2ccccc2N2CCCCC2)ccc1C(=O)O (stereo not given) | inactive | inactive |  | 
COC(=O)C1=CO[C@@H](O[C@@H]2O[C@H](CO)[C@@H](O)[C@H](O)[C@H]2O)[C@H]2[C@@H]1C=C[C@]21C=C([C@H](C)OC(=O)/C=C/c2ccc(O[C@@H]3O[C@H](CO)[C@@H](O)[C@H](O)[C@H]3O)cc2)C(=O)O1 | inactive | inactive |  | 
CC/C=C/C=C/C1(C)OC(CC(CO)OC)=CC1=O (stereo not given) | 20.6 µM (active) | 23.1 µM (active) |  | 
O=C(OC[C@H]1O[C@@H](Oc2ccccc2CO)[C@H](O)[C@@H](O)[C@@H]1O)c1ccccc1 | inactive | inactive |  | 
O=C(Cc1ccc(Cl)cc1)Nc1cnccc1C(=O)O | inactive | inactive |  | 
COc1ccc(/C=C/C(=O)O[C@@H]2[C@@H](OC(C)=O)[C@@H](OC(C)=O)[C@H](O[C@H]3[C@@H]4C=CO[C@@H](O[C@@H]5O[C@H](CO)[C@@H](O)[C@H](O)[C@H]5O)[C@@H]4[C@@]4(CO)O[C@@H]34)O[C@H]2C)cc1 | inactive | inactive |  | 
Cc1ncc(NC(=O)c2ccc(CN3CCN(C)CC3)c(C(F)(F)F)c2)cc1Nc1nccc(-c2cccnc2)n1 | 920 nM (active) and 1.66 µM (active) | 2.06 µM (active) and 3.32 µM (active) |  | 
COc1cc(C)c(C(=O)O[C@H]2[C@@H](O)[C@H](n3ccc(=O)[nH]c3=O)O[C@@H]2CO)c(OC)c1 | inactive | inactive |  | 
C=C(C)C(=O)O[C@H]1C[C@@](C)(O)C(=O)CC(O)/C(C)=C\[C@H]2OC(=O)C(=C)[C@H]12 (stereo not given in full) | 1.61 µM (active) | 2.02 µM (active) |  | 
CC(=O)C=C=C1C(C)(C)CC(O[C@@H]2O[C@H](CO)[C@@H](O)[C@H](O)[C@H]2O)CC1(C)O (stereo not given in full) | inactive | inactive |  | 
